{
  "source": "PubChem BioAssay (NCI)",
  "assay_in_all_cases": "NCI-60 one-dose screen, 48 h (100 = growth as untreated, 0 = no growth, -100 = all killed)",
  "details_in_all_cases": "10 µM unless noted",
  "key": {"NCI-H23 lung": {"test_system": "NCI-H23 lung"}, "NCI-H226 lung": {"test_system": "NCI-H226 lung"}, "NCI-H322M lung": {"test_system": "NCI-H322M lung"}, "HOP-62 NSCLC": {"test_system": "HOP-62 NSCLC"}, "NCI-H460 lung": {"test_system": "NCI-H460 lung"}, "HOP-92 NSCLC": {"test_system": "HOP-92 NSCLC"}, "NCI-H522 lung": {"test_system": "NCI-H522 lung"}, "A549/ATCC NSCLC": {"test_system": "A549/ATCC NSCLC"}, "786-0 renal": {"test_system": "786-0 renal"}, "COLO 205 colon": {"test_system": "COLO 205 colon"}},
  "note": "This is part of a sample that, as a whole, favours compounds with a hit. Of some 83,000 tested, about 20% had one in any assay.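 Single-concentration screen, 48 h exposure, 96-well plates. Endpoint: percent growth. Below 10 = active.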 A number with no mark means an inactive call. Activity calls are given as the source filed them.",
  "data": [
    {"smiles": "CCc1ccc(CCC(=O)Nc2ncc(Cc3cc(Cl)ccc3Cl)s2)o1", "values": [
      {"measurement": "growth", "setting": "NCI-H23 lung", "result": 48.4, "unit": "%"},
      {"measurement": "growth", "setting": "NCI-H226 lung", "result": 42.8, "unit": "%"},
      {"measurement": "growth", "setting": "NCI-H322M lung", "result": 36.7, "unit": "%"},
      {"measurement": "growth", "setting": "HOP-62 NSCLC", "result": 29.9, "unit": "%"},
      {"measurement": "growth", "setting": "NCI-H460 lung", "result": 10.3, "unit": "%"},
      {"measurement": "growth", "setting": "HOP-92 NSCLC", "result": 51.6, "unit": "%"},
      {"measurement": "growth", "setting": "NCI-H522 lung", "result": "3.35% (active)"},
      {"measurement": "growth", "setting": "A549/ATCC NSCLC", "result": 22.5, "unit": "%"},
      {"measurement": "growth", "setting": "786-0 renal", "result": 30.5, "unit": "%"},
      {"measurement": "growth", "setting": "COLO 205 colon", "result": "8.61% (active)"}
    ]},
    {"smiles": "C=C1C(=O)O[C@H]2[C@H]1CC/C(CNC(=O)c1c[nH]c3ccc(F)cc13)=C\\CC[C@@]1(C)O[C@@H]21", "values": [
      {"measurement": "growth", "setting": "NCI-H23 lung", "result": 14.2, "unit": "%"},
      {"measurement": "growth", "setting": "NCI-H226 lung", "result": 25.9, "unit": "%"},
      {"measurement": "growth", "setting": "NCI-H322M lung", "result": 82.9, "unit": "%"},
      {"measurement": "growth", "setting": "HOP-62 NSCLC", "result": 70.6, "unit": "%"},
      {"measurement": "growth", "setting": "NCI-H460 lung", "result": 85.7, "unit": "%"},
      {"measurement": "growth", "setting": "HOP-92 NSCLC", "result": "-42.3% (active)"},
      {"measurement": "growth", "setting": "NCI-H522 lung", "result": "-73.9% (active)"},
      {"measurement": "growth", "setting": "A549/ATCC NSCLC", "result": 46.6, "unit": "%"},
      {"measurement": "growth", "setting": "786-0 renal", "result": "-59.5% (active)"},
      {"measurement": "growth", "setting": "COLO 205 colon", "result": "-78.6% (active)"}
    ]},
    {"smiles": "CN1C(=O)/C(=C/c2ccc(C(=O)Nc3ncc(Cc4cccc(Cl)c4)s3)cc2)SC1=S", "values": [
      {"measurement": "growth", "setting": "NCI-H23 lung", "result": 59.5, "unit": "%"},
      {"measurement": "growth", "setting": "NCI-H226 lung", "result": 64.5, "unit": "%"},
      {"measurement": "growth", "setting": "NCI-H322M lung", "result": 76.2, "unit": "%"},
      {"measurement": "growth", "setting": "HOP-62 NSCLC", "result": 62.9, "unit": "%"},
      {"measurement": "growth", "setting": "NCI-H460 lung", "result": 20.3, "unit": "%"},
      {"measurement": "growth", "setting": "HOP-92 NSCLC", "result": 71.9, "unit": "%"},
      {"measurement": "growth", "setting": "NCI-H522 lung", "result": 57.5, "unit": "%"},
      {"measurement": "growth", "setting": "A549/ATCC NSCLC", "result": 56, "unit": "%"},
      {"measurement": "growth", "setting": "786-0 renal", "result": 63.4, "unit": "%"},
      {"measurement": "growth", "setting": "COLO 205 colon", "result": 57.8, "unit": "%"}
    ]},
    {"smiles": "O=C(CC(=O)Nc1cccc(C(=O)O)c1)Nc1cccc(C(=O)O)c1", "values": [
      {"measurement": "growth", "setting": "NCI-H23 lung", "result": 107, "unit": "%"},
      {"measurement": "growth", "setting": "NCI-H226 lung", "result": 112, "unit": "%"},
      {"measurement": "growth", "setting": "NCI-H322M lung", "result": 105, "unit": "%"},
      {"measurement": "growth", "setting": "HOP-62 NSCLC", "result": 88.3, "unit": "%"},
      {"measurement": "growth", "setting": "NCI-H460 lung", "result": 100, "unit": "%"},
      {"measurement": "growth", "setting": "HOP-92 NSCLC", "result": 99.7, "unit": "%"},
      {"measurement": "growth", "setting": "NCI-H522 lung", "result": 78, "unit": "%"},
      {"measurement": "growth", "setting": "A549/ATCC NSCLC", "result": 85.8, "unit": "%"},
      {"measurement": "growth", "setting": "786-0 renal", "result": 98, "unit": "%"},
      {"measurement": "growth", "setting": "COLO 205 colon", "result": 100, "unit": "%"}
    ]},
    {"smiles": "CCCCNC(=O)Oc1ccc(/C(=C(/C)Cc2ccc(OC)cc2)c2ccc(OCCN3CCCCC3)cc2)cc1", "values": [
      {"measurement": "growth", "setting": "NCI-H23 lung", "result": 81.6, "unit": "%"},
      {"measurement": "growth", "setting": "NCI-H226 lung", "result": 90.5, "unit": "%"},
      {"measurement": "growth", "setting": "NCI-H322M lung", "result": 92, "unit": "%"},
      {"measurement": "growth", "setting": "HOP-62 NSCLC", "result": 84.1, "unit": "%"},
      {"measurement": "growth", "setting": "NCI-H460 lung", "result": 33.6, "unit": "%"},
      {"measurement": "growth", "setting": "HOP-92 NSCLC", "result": 63.4, "unit": "%"},
      {"measurement": "growth", "setting": "NCI-H522 lung", "result": 81.2, "unit": "%"},
      {"measurement": "growth", "setting": "A549/ATCC NSCLC", "result": 61, "unit": "%"},
      {"measurement": "growth", "setting": "786-0 renal", "result": 66.7, "unit": "%"},
      {"measurement": "growth", "setting": "COLO 205 colon", "result": 34.9, "unit": "%"}
    ]},
    {"smiles": "COc1ccc(-c2nc(-c3cn(C)c4ncccc34)cs2)cc1", "values": [
      {"measurement": "growth", "setting": "NCI-H23 lung", "result": "11.1% [100 µM]"},
      {"measurement": "growth", "setting": "NCI-H226 lung", "result": "2.9% [100 µM] (active)"},
      {"measurement": "growth", "setting": "NCI-H322M lung", "result": "1.44% [100 µM] (active)"},
      {"measurement": "growth", "setting": "HOP-62 NSCLC", "result": "-49.5% [100 µM] (active)"},
      {"measurement": "growth", "setting": "NCI-H460 lung", "result": "-43% [100 µM] (active)"},
      {"measurement": "growth", "setting": "HOP-92 NSCLC", "result": "-40.4% [100 µM] (active)"},
      {"measurement": "growth", "setting": "NCI-H522 lung", "result": "20.1% [100 µM]"},
      {"measurement": "growth", "setting": "A549/ATCC NSCLC", "result": "12.4% [100 µM]"},
      {"measurement": "growth", "setting": "786-0 renal", "result": "-30.9% [100 µM] (active)"},
      {"measurement": "growth", "setting": "COLO 205 colon", "result": "-49.8% [100 µM] (active)"}
    ]},
    {"smiles": "O=C(N/N=C/c1cc(Cl)ccc1O)c1ccccc1Nc1ccnc(C(F)(F)F)c1", "values": [
      {"measurement": "growth", "setting": "NCI-H23 lung", "result": 37.9, "unit": "%"},
      {"measurement": "growth", "setting": "NCI-H226 lung", "result": "-1.12% (active)"},
      {"measurement": "growth", "setting": "NCI-H322M lung", "result": 19.9, "unit": "%"},
      {"measurement": "growth", "setting": "HOP-62 NSCLC", "result": 30.4, "unit": "%"},
      {"measurement": "growth", "setting": "NCI-H460 lung", "result": "4.73% (active)"},
      {"measurement": "growth", "setting": "HOP-92 NSCLC", "result": 14, "unit": "%"},
      {"measurement": "growth", "setting": "NCI-H522 lung", "result": 50.9, "unit": "%"},
      {"measurement": "growth", "setting": "A549/ATCC NSCLC", "result": 54.4, "unit": "%"},
      {"measurement": "growth", "setting": "786-0 renal", "result": 27.2, "unit": "%"},
      {"measurement": "growth", "setting": "COLO 205 colon", "result": 14.1, "unit": "%"}
    ]},
    {"smiles": "C=CC(=O)Nc1ccc(Oc2nccc(Nc3nnc(-c4ccc(C)cc4)s3)n2)cc1", "values": [
      {"measurement": "growth", "setting": "NCI-H23 lung", "result": 79.9, "unit": "%"},
      {"measurement": "growth", "setting": "NCI-H226 lung", "result": 86.2, "unit": "%"},
      {"measurement": "growth", "setting": "NCI-H322M lung", "result": 98.7, "unit": "%"},
      {"measurement": "growth", "setting": "HOP-62 NSCLC", "result": 83.5, "unit": "%"},
      {"measurement": "growth", "setting": "NCI-H460 lung", "result": 59.9, "unit": "%"},
      {"measurement": "growth", "setting": "HOP-92 NSCLC", "result": 72.4, "unit": "%"},
      {"measurement": "growth", "setting": "NCI-H522 lung", "result": 24.3, "unit": "%"},
      {"measurement": "growth", "setting": "A549/ATCC NSCLC", "result": 77, "unit": "%"},
      {"measurement": "growth", "setting": "786-0 renal", "result": 70.8, "unit": "%"},
      {"measurement": "growth", "setting": "COLO 205 colon", "result": 100, "unit": "%"}
    ]},
    {"smiles": "O=C1c2cccc3cccc(c23)C(=O)N1C/C=C/c1ccc2c3c(cccc13)C(=O)N(CCO)C2=O", "values": [
      {"measurement": "growth", "setting": "NCI-H23 lung", "result": 69.6, "unit": "%"},
      {"measurement": "growth", "setting": "NCI-H226 lung", "result": 58.3, "unit": "%"},
      {"measurement": "growth", "setting": "NCI-H322M lung", "result": 62.9, "unit": "%"},
      {"measurement": "growth", "setting": "HOP-62 NSCLC", "result": 70.6, "unit": "%"},
      {"measurement": "growth", "setting": "NCI-H460 lung", "result": 72.6, "unit": "%"},
      {"measurement": "growth", "setting": "HOP-92 NSCLC", "result": "2.53% (active)"},
      {"measurement": "growth", "setting": "NCI-H522 lung", "result": 89.2, "unit": "%"},
      {"measurement": "growth", "setting": "A549/ATCC NSCLC", "result": 81.2, "unit": "%"},
      {"measurement": "growth", "setting": "786-0 renal", "result": 84.4, "unit": "%"},
      {"measurement": "growth", "setting": "COLO 205 colon", "result": 68.3, "unit": "%"}
    ]}
  ]
}
